This is a sample that favours compounds with a hit; in the whole collection about 3.3% have one here.
HttQ103 aggreg – mutant huntingtin aggregation inhibition | PC12 HttQ103-GFP aggregates, Acumen cytometry, 40 h | Potency, µM (doses to about 46.1 µM), for the others: top-dose activity change, negative = inhibition, usual class: inhibitors | hit rate 1.1% among 220,000; note: potency is the fitted concentration of half-maximal effect; % is set by controls: 0 for no effect and ±100 for the full control effect; nearly all actives have a fitted effect of over 60% in size
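Using laser scanning cytometry, GFP-positive aggregates were counted after lysis of PC12 cells induced with 100 nM tebufenozide to express HTT exon 1 Q103–GFP. Compounds were tested in titration.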
NPSR antag – antagonists of human neuropeptide S receptor cAMP signaling | hit rate 1% among 220,000 | CHO-NPSR cells, cAMP TR-FRET, antagonist mode | Potency, µM (titrated, usually from 38.3 µM), inactives show top-dose activity change, negative = inhibition, actives largely listed as inhibitors; note: potency is the fitted concentration of half-maximal effect; % is set by controls: 0 for no effect and ±100 for the full control effect; nearly all actives have a fitted effect of over 50% in size
PNC assembly inh – inhibitors of perinucleolar compartment assembly; PC3M PTB-GFP, PNC prevalence imaging, 16 h; hits give low values; activity change (PNC), negative = inhibition, % at 10 µM; hit rate 3.1% among 140,000;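 active = readout at or below -70, meaning at least 70% loss of cells showing the perinucleolar compartment, a nuclear body marking cancer cells; inconclusive = readout between -30 and a set limit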;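 note: plate controls were DMSO wells for no effect and camptothecin positive control wells for full effect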
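Read-out is percentage of cells bearing a perinucleolar compartment, from automated 20x imaging of fixed, Hoechst-stained PC3M PTB-GFP cells. Cells were seeded 4 h, then exposed 16 h to compound (23 nl of library stock) in duplicate plates.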
HTT ATP protect – cytoprotection in Huntington HTT-Q103 PC12 cell model; hit rate 0.14% among 230,000; PC12 HTT-Q103 induced, cytoprotection, ATP luminescence, 40 h; Potency, µM (series often up to 56.4 µM), for the others: cytoprotection (ATP increase), actives largely listed as activators; AID 1471; note: potency is the fitted concentration of half-maximal effect; % of control where 0% means no effect; nearly all actives have a fitted effect of over 45% in size
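PC12 cells stably carrying ecdysone-inducible Htt exon 1 (Q103)–GFP were induced with 100 nM tebufenozide (final) alongside library compounds in a dose series. Cytoprotection was scored as retained ATP by ATPlite luminescence.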
IMPase cell inh – IMPase inhibition in cells | CHO-M1 cells, IP1 accumulation, HTRF TR-FRET ratio | inhibition (IP1 accumulation), % at 46.1 µM | 120,000 tested, under 10 active | AID 901; active = well fitted curve in the direction sought with a large enough effect in the signal ratio, not every such curve was filed as active; inconclusive = small, poorly fitted or top-dose-only effect, or a change in a side signal; inactive = no such curve, though single readings can be large or run the other way; the % refers to the signal ratio;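 note: cells stimulated with carbachol in lithium chloride buffer; plate controls were DMSO basal wells for no effect and reference inhibitor wells for full effect; higher means more IMPase inhibition seen as more IP1 and lower FRET ratio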
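In this qHTS, compounds (final up to 46 uM) act on CHO-M1 cells that are then activated through the M1 receptor with carbachol, in pH 7.4 buffer containing 50 mM LiCl, for 30 min. IP1 accumulation is quantified by the IP-One immunoassay.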
ALOX12 inhib – blocks human 12-lipoxygenase activity; purified 12-hLO, xylenol orange hydroperoxide absorbance; Potency, µM (series often up to 57.1 µM), for the others: top-dose activity change, negative = inhibition, hits mostly inhibitors; hit rate 0.12% among 150,000; AID 1452; note: potency is the fitted concentration of half-maximal effect; % is set by controls: 0 for no effect and ±100 for the full control effect; nearly all actives have a fitted effect of over 55% in size
Target sequence (P18054 whole entry, looked up): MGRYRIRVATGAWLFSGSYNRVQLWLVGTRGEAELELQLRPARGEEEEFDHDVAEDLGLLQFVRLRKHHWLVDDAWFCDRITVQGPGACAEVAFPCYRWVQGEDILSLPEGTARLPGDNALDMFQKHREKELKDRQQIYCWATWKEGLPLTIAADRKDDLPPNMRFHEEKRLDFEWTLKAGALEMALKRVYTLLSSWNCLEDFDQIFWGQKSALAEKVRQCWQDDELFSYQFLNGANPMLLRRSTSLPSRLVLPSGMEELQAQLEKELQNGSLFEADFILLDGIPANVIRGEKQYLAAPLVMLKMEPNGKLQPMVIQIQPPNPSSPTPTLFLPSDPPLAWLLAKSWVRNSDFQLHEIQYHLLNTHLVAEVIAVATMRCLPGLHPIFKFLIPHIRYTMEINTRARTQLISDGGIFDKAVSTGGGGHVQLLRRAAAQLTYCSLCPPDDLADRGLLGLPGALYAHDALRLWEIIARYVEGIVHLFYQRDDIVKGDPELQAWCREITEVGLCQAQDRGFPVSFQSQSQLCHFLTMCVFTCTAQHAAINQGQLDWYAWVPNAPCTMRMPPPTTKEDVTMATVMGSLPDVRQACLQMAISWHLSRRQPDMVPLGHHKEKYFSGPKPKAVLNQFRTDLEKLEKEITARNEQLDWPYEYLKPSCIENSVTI
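Xylenol orange chromogenic assay: hydroperoxide from 12hLO oxidises Fe(II), giving red-shifted Fe(III)-XO absorbance. Conditions: 150 nM enzyme, 40 uM arachidonic acid, 25 mM Hepes pH 7.0, 0.01% Triton X-100, 30 min, room temperature.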
Numbers without * were called inactive; ? = inconclusive; . = no result given; ! = not confirmed by another sample; [ ] = remark or other dose. Unless noted, calls come from the whole dose curve; as a rule, active = well fitted curve in the direction sought with a large enough effect; inconclusive = small, poorly fitted or top-dose-only effect, or another doubt; inactive = no such curve, though single readings can be large; an effect the other way counts as inactive or inconclusive.

SMILES | HttQ103 aggreg | NPSR antag | PNC assembly inh | HTT ATP protect | IMPase cell inh | ALOX12 inhib
CCOC(=O)c1cnc(-n2nc(C)cc2C)nc1NNc1nc(-c2ccccc2)cc(-c2ccccc2)n1 | 10µM* | -19% | 64 | 32%[10 µM] | . | 0%
COc1ccc(C(=O)COC(=O)c2ccc(N(C)C)cc2)cc1 | 28% | -6% | . | 2%[10 µM] | . | .
CNC(=S)N1N=C(c2ccc(Br)cc2)CC1c1ccc(OC)cc1 (stereo not drawn) | 13% | -27% | -121* | 14%[10 µM] | . | ?
CCOC(=O)c1c(NC(=O)CSc2nncn2C)sc(C)c1C | -12%[9.22 µM] | -6%[46.1 µM] | -81* | -2% | 1 | 2%
CC1(C)CC(=O)C(C(c2ccncc2)C2C(=O)CC(C)(C)CC2=O)C(=O)C1 | 16% | -2%[46.1 µM] | -87* | -11% | -5 | -2%
Cc1c(/C=N\NC(=O)c2ccc([N+](=O)[O-])cc2)cnn1C | 7% | 8% | -109* | . | . | 6%
CS(=O)(=O)Nc1c(O)ccc2c1CCCC2C1=NCCN1 (stereo not drawn) | . | . | . | 7% | . | .
O=C(Cn1c(=O)[nH]n(-c2ccccc2)c1=O)N1CCCc2ccccc21 | 1.3µM* | -5%[46.1 µM] | 5 | -20%[10 µM] | 13 | -7%
O=C(CCSc1nc(-c2ccco2)cc(C(F)(F)F)n1)NCCN1CCOCC1 | -19%[9.22 µM] | 5% | . | -10%[10 µM] | . | .
Cn1c(=O)c2c(nc(NCc3ccco3)n2C/C=C/c2ccccc2)n(C)c1=O | 10µM* | ? | -8 | ? | 12 | -13%
CCN(CC)S(=O)(=O)c1ccc(-c2nnc(SCC(=O)Nc3nc(C)cs3)o2)cc1 | -11% | -27%[46.1 µM] | -106* | -12% | 2 | 9%
COCCCNCCCOc1ccc(C(C)(C)c2ccccc2)cc1 | -1% | 12% | -107* | . | . | -2%
CCOC(=O)C1CCN(Cc2ccc(O)c3ncccc23)CC1 | -8% | 2.5µM* | ? | -35% | 22 | ?
Cc1cc(C)nc(Oc2ccc(Br)cc2Br)n1 | -20%[9.22 µM] | 19% | . | -12%[10 µM] | . | .
O=C(COc1ccccc1-c1ccccc1)NNC(=O)NC1CCCCC1 | -7% | -17% | . | -12% | . | .
Cc1ccc(C(=O)CC2(O)C(=O)N(Cc3ccccc3Cl)c3ccccc32)o1 (stereo not drawn) | 3.2µM* | -30%[46.1 µM] | -17 | -33% | 4 | -4%
O=c1cc(O)c2ccc(O)cc2o1 | 5%[9.22 µM] | -6% | . | 4%[10 µM] | . | .
Cc1cccc2sc(NC(=O)CN(C)S(=O)(=O)c3ccc(Br)s3)nc12 | ? | ? | ? | -3% | 4 | -10%
COc1ccc(C(=O)N2CCN(Cc3cc(OC)c(O)c(OC)c3)CC2)cc1OC | 24% | 2%[46.1 µM] | -87* | -30%[10 µM] | 12 | -24%
CCOC(=O)c1ccc(NC(=O)CN(Cc2ccc(C)cc2)S(=O)(=O)c2ccc(C)cc2)cc1 | . | . | . | . | -11 | .
CCn1ncc(C(=O)Nc2cccc(Cl)c2)c1C | -16% | -6% | -89* | . | . | 0%
COc1ccc2sc(C)[n+](C)c2c1 | -21% | 7% | . | 11µM* | . | .
O=C(CCC(=O)Nc1ccc(F)cc1)N/N=C/c1c[nH]c2ccccc12 | 7% | -6% | . | -31% | . | .
Cc1cc(N2CCN(C(=O)c3ccco3)CC2)n2ncnc2n1 | -23% | -12%[46.1 µM] | 8 | 7%[10 µM] | -10 | 5%
CCN(CC)CCOC(=O)C1(c2ccc([N+](=O)[O-])cc2)CCCC1 | . | . | . | 0.32µM*! | 16 | -2%
SMILES | HttQ103 aggreg | NPSR antag | PNC assembly inh | HTT ATP protect | IMPase cell inh | ALOX12 inhib
COC(=O)[C@@]1(C)CCC[C@@]2(C)c3ccc(O)c(C(C)C)c3CCC21 (stereo partly drawn) | . | . | . | -352% | . | -5%
Cc1ccc2nc(SCC(=O)NCc3ccco3)c(C#N)cc2c1 | 9% | ? | -18 | 14%[10 µM] | ? | -4%
CCOc1ccc(S(=O)(=O)NCc2csc(C)n2)cc1 | ? | 10%[46.1 µM] | -91* | -15%[1.9 µM] | 9 | -7%
N#Cc1cccc(-c2ccc3ncnc(NCc4ccccc4)c3c2)c1 | . | . | . | -38% | . | .
O=C(N/N=C/c1cccnc1)C(O)(c1ccccc1)c1ccccc1 | 8% | -5%[46.1 µM] | 95 | 0% | 5 | -6%
Cc1cc(N/N=C/c2ccc(N(C)C)cc2)nc(NCc2ccccc2)n1 | -14%[9.22 µM] | 10µM* | . | -13%[10 µM] | . | .
O=C(c1cnccn1)N1CCC2(CCCN(Cc3nccs3)C2)CC1 | . | . | . | 22% | . | 0%
COc1ccc(CCNc2cc(N3CCN(C(=O)c4ccccc4F)CC3)ccc2[N+](=O)[O-])cc1OC | 4µM* | -2%[46.1 µM] | 46 | -43% | 0 | 6%
COc1ccc2nc(NC(=O)C3CCCN(S(=O)(=O)c4cccc5nonc45)C3)sc2c1 (stereo not drawn) | -14% | -13%[46.1 µM] | -100* | 2%[10 µM] | 4 | -6%
O=C1c2cccc(OCc3ccc(F)cc3)c2CCN1Cc1ccccc1 | 8% | -49% | -82* | 4%[10 µM] | 7 | -5%
CCOC(=O)c1cnc2c(cnn2CC)c1NN=C(C)C | 4% | -10%[46.1 µM] | . | ? | 8 | -4%
CC(C)c1ccc(S(=O)(=O)/N=C2/C=C(Sc3ncn[nH]3)C(=O)c3ccccc32)cc1 | 3.5µM* | 10µM* | ? | -98%[10 µM] | ? | -27%
Cc1cccc2cc(CNC3CCCC3)c(Cl)nc12 | 3%[9.22 µM] | 3% | . | -3%[10 µM] | . | .
COc1ccc(CCNC(=O)C(=O)NCc2cccs2)cc1OC | 1%[9.22 µM] | -19% | . | -8%[10 µM] | . | .
O=C(O)Cn1c(C(=O)Nc2nc(-c3ccccc3Cl)cs2)cc2ccccc21 | -5% | . | . | -13% | . | .
COc1ccc(C2C(C#N)=C(N)Oc3cc(O)ccc32)cc1OC (stereo not drawn) | 1% | -9%[46.1 µM] | -12 | -12% | -2 | -7%
c1ccc(-c2ccn3nnnc3n2)cc1 | -11% | -12%[46.1 µM] | -100* | 28%[10 µM] | -11 | 0%
Nc1nc2[nH]cc(CCc3ccc(C(=O)NC(CCC(=O)O)C(=O)O)cc3)c2c(=O)[nH]1 (stereo not drawn) | -33% | . | . | -41% | . | .
C=CCn1c(C)cc(C(=O)COC(=O)c2ccc3c(c2)NC(=O)CS3)c1C | 5% | 14% | -81* | 0%[10 µM] | . | -1%
Cc1ccccc1NC(=S)NC(NC(=O)c1ccco1)C(Cl)(Cl)Cl (stereo not drawn) | -18% | 7% | -120* | -1%[10 µM] | . | -17%
Cc1cccn2c(/C=N/OCc3ccc(F)cc3)c(-c3ccc(Cl)cc3)nc12 | -2% | -22%[46.1 µM] | -109* | 1% | 4 | 2%
